Screens: PubChem BioAssay, several laboratories
MPTP block: mitochondrial permeability transition pore inhibitors, primary screen, biochemical, isolated mouse mitochondria, absorbance; AID 602449, 2012; inhibition, % at 10 µM; Ca2+ swelling absorbance, 30 min; 360,000 tested, 1.4% active;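 active = inhibition of 50% or more, scaled per plate between neutral and stimulator controls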;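 also: 0% = DMSO wells given calcium and 100% = 1 mM EGTA wells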
GRIN3A LBD mod: binders of NR3A ligand-binding domain, primary screen, biophysical, differential scanning fluorimetry, uHTS; Glutamate receptor ionotropic, NMDA 3A (GRIN3A) ligand-binding domain; Tm shift relative to glycine control, % at 25 µM; 340,000 tested, 2.5% active; NR3A LBD differential scanning fluorimetry, Tm shift; 0% = protein alone, 100% = glycine-bound protein;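 active = melting temperature shift of at least 10% of the positive control shift, at one fixed dose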
Beta apoptosis: inhibitors of cytokine-induced beta cell apoptosis, primary screen, luminescence; protection from apoptosis, % (test concentration not listed); 300,000 tested, 0.8% active; INS-1E cytokine-induced death, ATP luminescence, 48 h; percent of positive-control rescue, neutral wells zero; AID 435005, 2010;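 active = Every replicate reaches about 75%, or at least half do and their mean reaches it too, limit read from the data; inconclusive = At least half of replicates reach the limit but their mean does not; inactive = Under half of replicates reach the limit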;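 also: 0% = cytokine-treated negative control wells and 100% = positive control rescue; higher means more ATP so stronger rescue from cytokine killing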
Mdm2 MdmX PPI: inhibitors of human Mdm2-MdmX association, primary screen, cell-based, luminescence, split luciferase, SaOS-2, uHTS. Protein Mdm4 (Homo sapiens) + E3 ubiquitin-protein ligase Mdm2 (Homo sapiens), …. SaOS-2 split-luciferase Mdm2/MdmX complementation. inhibition, % at 8 µM. 330,000 tested, 3% active;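 active = inhibition of at least 50% at 8 µM in the primary screen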
Target sequence (O15151 whole entry, looked up): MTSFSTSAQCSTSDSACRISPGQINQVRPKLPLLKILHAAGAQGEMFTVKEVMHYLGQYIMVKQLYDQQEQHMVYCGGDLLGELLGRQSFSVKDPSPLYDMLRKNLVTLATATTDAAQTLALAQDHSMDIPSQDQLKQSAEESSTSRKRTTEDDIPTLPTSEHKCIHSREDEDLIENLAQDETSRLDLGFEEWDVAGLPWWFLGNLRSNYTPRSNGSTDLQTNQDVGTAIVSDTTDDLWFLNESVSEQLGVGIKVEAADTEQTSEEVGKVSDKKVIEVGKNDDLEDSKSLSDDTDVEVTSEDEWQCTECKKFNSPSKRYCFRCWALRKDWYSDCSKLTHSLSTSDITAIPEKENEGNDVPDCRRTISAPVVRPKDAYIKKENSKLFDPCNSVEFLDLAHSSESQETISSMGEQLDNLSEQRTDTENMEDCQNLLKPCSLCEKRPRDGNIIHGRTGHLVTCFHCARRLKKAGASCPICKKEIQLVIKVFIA
Target sequence (Q00987 whole entry, looked up): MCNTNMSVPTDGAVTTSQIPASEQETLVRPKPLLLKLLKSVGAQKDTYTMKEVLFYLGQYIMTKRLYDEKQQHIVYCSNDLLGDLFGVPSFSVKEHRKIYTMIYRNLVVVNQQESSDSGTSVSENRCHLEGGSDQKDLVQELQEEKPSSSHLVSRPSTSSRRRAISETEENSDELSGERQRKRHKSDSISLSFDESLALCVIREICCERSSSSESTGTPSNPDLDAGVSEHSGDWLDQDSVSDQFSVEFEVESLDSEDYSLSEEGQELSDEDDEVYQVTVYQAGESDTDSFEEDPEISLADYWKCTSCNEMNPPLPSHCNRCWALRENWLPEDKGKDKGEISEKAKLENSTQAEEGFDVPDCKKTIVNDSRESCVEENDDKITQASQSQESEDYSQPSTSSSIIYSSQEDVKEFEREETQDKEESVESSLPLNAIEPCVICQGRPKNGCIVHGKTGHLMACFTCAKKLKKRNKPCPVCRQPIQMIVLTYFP
CSC inhib: cancer stem cell viability inhibitors, primary screen, luminescence; inhibition, % at 7.5 µM; cancer stem cell-like cells viability; 300,000 tested, 1.1% active; in the data active = inhibition above about 75%; inconclusive = no clear call, values can overlap the other calls; tested in HMLE shEcad cells
Gli-Sufu antag: Gli-Sufu pathway antagonists, primary screen, luciferase luminescence, Sufu-KO-LIGHT cells, uHTS; Sufu-KO-LIGHT fibroblasts, Gli luciferase reporter luminescence; inhibition, % at 5 µM; 340,000 tested, 0.74% active;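 active = inhibition above about 55%, limit read from the data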;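 also: 0% = DMSO-treated cells and 100% = wells with medium but no cells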
MPTP counter: fluorescence retest of MPTP screen hits in isolated mitochondria, single concentration; shares compounds with MPTP block; membrane potential, Rhodamine 123 fluorescence; inhibition, % at 10 µM; 5,000 tested, 78% active; in the data active = inhibition above about 22%;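 also: 0% = DMSO vehicle and 100% = positive control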
MPTP swell DR: mitochondrial permeability transition pore inhibitors, dose response, biochemical, absorbance, uHTS hits. IC50, µM. shares compounds with MPTP block. 780 tested, 58% active. isolated mitochondria swelling. AID 651561, 2012; in the data active = IC50 below about 20 µM
MPTP cs DR: fluorescent counter-screen in isolated mitochondria, dose response, counter-screen for MPTP inhibitor project, biochemical, fluorescence, uHTS hits. shares compounds with MPTP block. isolated mitochondria counterscreen, fluorescence read-out. IC50, µM. 780 tested, 49% active; in the data active = IC50 below about 80 µM
The depositor's hits bear a star; i = inactive; ? = inconclusive; · = no result shown. Most compounds without a hit are left out; they make up all but 6.6% or so of the library.

SMILES	MPTP block	GRIN3A LBD mod	Beta apoptosis	Mdm2 MdmX PPI	CSC inhib	Gli-Sufu antag	MPTP counter	others
C/C(=N\NC(=S)NCC(C)(C)C)c1cc(F)cc(F)c1O	85.1*	6.2	57.3	47.7	34.0	-3.1	73.2*
CSc1nc2ncc(C(=O)O)c(N)n2n1	0.5	-1.5	-8.4	15.0	-11.7	-6.9	·
CN(C)C(CNc1ccc(C(F)(F)F)cn1)c1ccccc1 (stereo not drawn)	68.0*	2.7	-15.2	16.6	-13.4	-12.2	-3.9	MPTP swell DR=i;MPTP cs DR=>80
COc1ccc(S(=O)(=O)N2CCOCC2)cc1NC(=O)C1COc2ccccc2O1 (stereo not drawn)	0.1	0.5	·	-27.6	-13.0	-9.5	·
CSc1ccccc1NC(=O)Nc1ccc(Cl)cc1	92.4*	3.0	11.7	-43.3	12.7	24.2	75.2*
COc1ccccc1Nc1nc(NCCCN(C)C)nc(N)c1[N+](=O)[O-]	-0.2	-1.3	14.3	38.4	-5.7	10.0	·
Cn1c(CCN2CCN(c3ccccn3)CC2)nc2cc(NC(=O)COc3ccccc3)ccc21	1.4	-1.6	-3.3	25.3	-7.8	20.1	·
Cc1nc(Nc2ccc(F)cc2)[nH]c(=O)c1CCC(C)C	94.6*	-4.7	16.7	9.8	10.3	11.2	76.7*
CCOC(=O)N1CCC(N(CCOC)C(=O)Nc2ccc(Cl)cc2)CC1	63.6*	-2.2	1.4	-0.6	12.7	26.8	77.0*
O=C(CSc1ncnc2c1oc1ccccc12)N1CCCc2ccccc21	79.1*	1.9	20.4	-13.1	10.3	7.1	72.0*
O=C(NCC1CCCO1)c1ccc(F)c2ccccc12 (stereo not drawn)	-0.9	-0.1	-1.0	3.5	6.4	3.1	·
NCCCCCc1cn([C@@H](CO)C(=O)NCCCCCCCCCCC(=O)N2CCNCC2)nn1	-1.1	1.4	-6.9	6.3	-11.0	1.7	·
CN(NC(=O)Nc1ccc(Cl)cc1)c1ncc(C(F)(F)F)cc1Cl	87.8*	-1.2	3.7	23.0	24.8	-7.7	91.3*
CCn1c(CNC(=O)c2ccccc2Br)nnc1SCC(=O)Nc1nncs1	-1.3	-0.5	3.5	10.0	·	-6.2	·
O=C(Nc1ccc2c(c1)OCO2)N1CCCC1	82.5*	-1.1	2.6	-4.9	8.9	-17.2	85.3*
O=S(=O)(c1ccc(-c2csc(Nc3ccc(Br)cc3)n2)cc1)N1CCCC1	59.5*	24.7*	11.0	46.1	12.3	23.9	56.2*
N#CCCN(C(=O)Nc1ccc(Cl)c(Cl)c1)c1ccccc1	97.0*	-3.3	2.2	11.2	-5.3	2.6	92.9*
Cc1nn2c(N3CCOCC3)cc(C(C)C)nc2c1-c1ccccc1	0.5	0.9	0.4	22.3	19.5	-12.5	·
Oc1ccc(Br)cc1C1Nc2ccccc2S1 (stereo not drawn)	0.2	0.5	4.8	-24.4	9.5	10.2	·
Cc1ccc(-c2noc(N=O)c2NO)cc1	-0.5	-2.1	-0.5	21.9	7.1	4.0	·
CCN(Cc1ccccc1)C(=O)COC(=O)c1c(C)nsc1NC	-1.2	-0.8	-1.9	-0.8	-12.5	7.8	·
O=c1cc(-c2ccccc2)nc2c(-c3ccccc3)c(C(F)(F)F)[nH]n12	63.6*	7.7	·	16.8	89.9*	3.1	47.3*
CN1CCN(C2=Cc3ccccc3Sc3cc(F)c(F)cc32)CC1	92.7*	0.0	1.1	36.2	22.0	4.2	-12.2
FC(F)(F)c1cnc(N2CCCN(C(=S)Nc3ccccc3)CC2)c(Cl)c1	70.0*	1.1	-12.7	10.6	10.3	12.3	50.5*
CC1(C)CC(=O)C2=C(C1)c1c(ccc3ccccc13)NC2c1cc([N+](=O)[O-])cc([N+](=O)[O-])c1O (stereo not drawn)	73.2*	4.8	-3.7	-0.3	58.4	0.6	57.3*
SMILES	MPTP block	GRIN3A LBD mod	Beta apoptosis	Mdm2 MdmX PPI	CSC inhib	Gli-Sufu antag	MPTP counter	others
Cc1ccc(OCCn2cc(/C(N)=N/O)c3ccccc32)cc1C	-1.9	-1.3	-2.1	-15.7	-0.9	-14.4	·
CN1CCN(S(=O)(=O)c2ccc3ccccc3c2)CC1	-0.8	-0.8	-2.7	-2.1	-9.3	6.9	·
CCOC(=O)Cc1csc(NC(=O)CN2CCN(c3ccccc3)CC2)n1	2.2	-0.9	-1.0	25.2	-5.8	0.2	·
O=S(=O)(Nc1nc2ccccc2nc1N1CCc2ccccc2C1)c1ccc(Cl)cc1	40.6	9.7	3.2	-40.4	40.3	-9.1	·
COc1ccc(OC)c(NC(=O)CCNS(=O)(=O)c2ccc3c(c2)CC(C)N3C(C)=O)c1 (stereo not drawn)	-2.7	·	·	·	·	·	·
CC(C)c1onc(C(=O)N2CCN(Cc3ccccc3)CC2)c1[N+](=O)[O-]	-3.1	1.7	-3.8	10.0	-26.6	5.3	·
O=C(NCc1ccncc1)Nc1cccc([N+](=O)[O-])c1	91.1*	-6.3	-0.9	22.0	-2.0	1.1	73.2*
CCCCN(C)c1c(C)nc2ccc(C(=O)N(CC)CCN(C)C)cn12	-2.1	·	·	·	·	·	·
O=C(/C=C/c1ccc([N+](=O)[O-])cc1)Nc1ncc([N+](=O)[O-])s1	83.0*	9.9	·	·	·	-82.5	62.7*
O=C(O)/C=C/C(=O)Nc1ccc(Oc2ccccc2)cc1	0.9	0.9	-12.8	-13.1	-14.4	7.1	·
COc1ccc(Cl)cc1NC(=O)Cn1nnc(C(=O)NCCc2ccc(OC)c(OC)c2)c1N	-0.4	-2.0	1.7	21.5	-6.9	-6.1	·
Cc1ccc(CN=Cc2[nH]c3ccc(Br)c(Cl)c3c2O)cc1	69.1*	-33.8	-12.2	21.5	16.9	9.5	-1.6
COc1ccc(/C=N/NC(=O)c2nnn(-c3nonc3N)c2C)cc1OC	-0.6	·	·	·	·	·	·
COc1ccc(N2C(=NC(=O)C3CC3)SC3CS(=O)(=O)CC32)cc1Cl (stereo not drawn)	-1.5	-0.4	-3.4	15.7	-8.6	4.1	·
CC(N=c1ccccn1C(=O)Nc1cccc(C(F)(F)F)c1)c1ccco1 (stereo not drawn)	90.1*	-0.6	5.5	-11.9	5.5	6.9	83.6*
C/C(=N\Nc1cccc([N+](=O)[O-])c1)c1cc(F)ccc1O	85.4*	10.4*	9.7	-49.1	35.8	-22.3	65.4*
Cc1[nH]n(-c2ccccc2)c(=O)c1C(c1cccc([N+](=O)[O-])c1O)c1c(C)[nH]n(-c2ccccc2)c1=O	103.0*	18.7*	5.6	-19.7	-11.0	6.0	64.9*
CCCN(CCC)CCNC(=O)c1cc2c(-c3ccccc3F)nn(C)c2s1	0.2	-7.6	4.7	29.4	2.2	·	·
